# A549 tox-1 = Nrf2 qHTS screen for inhibitors: counterscreen for cytotoxicity. Potency, µM (series often up to 46 µM), for inactives: top-dose activity change, negative = cytotoxicity, actives largely listed as inhibitors. 390,000 compounds, 0.16% hits. AID 504648, 2011. A549 ARE-Fluc cells, CellTiter-Fluor viability, 18-24 h; note: % is set by controls: 0 for no effect and ±100 for the full control effect
#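 A549 ARE-Fluc cells in 5% FBS OPTI-MEM, 5000 cells/well, rested 2 h then exposed to compounds in concentration-response for 18-24 h at 37 °C. Viability by CellTiter-Fluor fluorescence (Ex 405/Em 525) after 30 min; luciferase luminescence (BugLite, 15 min, RT) read afterwards.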
# Nrf2 ARE act = qHTS of Nrf2 Activators; AREc32 ARE-luciferase reporter (MCF7-derived line), luminescence, 24 h; Potency, µM (series often up to 46.1 µM), for inactives: top-dose activation, most hits filed as activators; 410,000 compounds, 0.31% hits; note: % of control where 0% means no effect; nearly all actives have a fitted effect of over 65% in size
#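 Luminescent ARE reporter assay in AREc32_Fluc cells: overnight plating at 37 deg C, 24 hr compound incubation, Steady-Glo added, 30 min RT before reading.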
# ATXN2 expr inh = Primary qHTS for Inhibitors of ATXN expression | AID 1745845, 2022 | 360,000 compounds, 0.72% hits | Potency, µM (highest dose often 57 µM), without a hit: at the highest dose activity change, negative = inhibition, most hits filed as inhibitors | HEK-293 ATXN2-luciferase reporter, luminescence, 24 h; note: % is set by controls: 0 for no effect and ±100 for the full control effect; nearly all actives have a fitted effect of over 55% in size
#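 ATXN2-luciferase reporter cells (luciferase flanked by upstream and downstream ATXN2 gene portions) were treated 24 h at 37 °C with compounds at up to 57 uM. SteadyGlo luminescence gave expression; GF-AFC fluorescence gave viability.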
# S2 tox = Viability Counterscreen for Primary qHTS for Inhibitors of ATXN expression; S2 cells (HEK-293 line with an ATXN2-luciferase reporter) viability, CellTiter-Fluor protease fluorescence, 24 h; Potency, µM (titrated, usually from 56.7 µM), most hits filed as cytotoxic; 400,000 compounds, 0.49% hits; AID 651635, 2014; note: nearly all actives have a fitted effect of over 40% in size
# Nrf2 inh = Nrf2 qHTS screen for inhibitors | A549 ARE-Fluc reporter, luciferase luminescence, 18-24 h | Potency, µM (doses to about 46 µM), for inactives: at the top dose activity change, negative = inhibition, actives largely listed as inhibitors | 360,000 compounds, 2.1% hits | AID 504444, 2011; note: % is set by controls: 0 for no effect and ±100 for the full control effect; nearly all actives have a fitted effect of over 60% in size
#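 Quantitative HTS in A549 cells stably bearing an antioxidant response element-firefly luciferase construct. Inhibition of Nrf2-driven transcription was scored by luminescence after 18-24 h of compound exposure at 37 °C.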
# FLuc counter 3 = Nrf2 qHTS screen for inhibitors: Purified Fluc Biochemical Counterscreen for Hit Validation | shares compounds with Nrf2 inh | purified firefly luciferase, luminescence inhibition | Potency, µM (highest dose often 57.5 µM), inactives show at the highest dose activity change, negative = inhibition, actives largely listed as inhibitors | 1,400 compounds, 4% hits | AID 720522, 2013; note: % is set by controls: 0 for no effect and ±100 for the full control effect; nearly all actives have a fitted effect of over 65% in size
# Target sequence (P08659 whole entry, looked up): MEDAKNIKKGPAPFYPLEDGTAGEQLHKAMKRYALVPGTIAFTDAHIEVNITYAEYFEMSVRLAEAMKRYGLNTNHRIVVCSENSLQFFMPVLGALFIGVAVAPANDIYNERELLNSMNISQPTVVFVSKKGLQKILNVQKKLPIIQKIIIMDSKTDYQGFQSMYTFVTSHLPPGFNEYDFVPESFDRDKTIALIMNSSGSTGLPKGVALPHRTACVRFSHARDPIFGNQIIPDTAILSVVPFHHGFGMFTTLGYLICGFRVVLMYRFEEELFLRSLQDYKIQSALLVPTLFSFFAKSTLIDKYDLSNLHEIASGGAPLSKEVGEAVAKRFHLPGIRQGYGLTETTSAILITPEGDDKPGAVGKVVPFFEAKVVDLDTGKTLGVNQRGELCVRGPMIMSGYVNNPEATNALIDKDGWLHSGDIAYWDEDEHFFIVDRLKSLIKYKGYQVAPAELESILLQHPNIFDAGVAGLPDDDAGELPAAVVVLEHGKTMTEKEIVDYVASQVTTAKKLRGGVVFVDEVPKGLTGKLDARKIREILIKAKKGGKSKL
# A549 tox-2 = Nrf2 qHTS screen for inhibitors: A549 ARE-Fluc Cytotoxicity Counterscreen for Hit Validation; 1,400 compounds, 2% hits; A549 ARE-Fluc cells, cytotoxicity counterscreen; Potency, µM (highest dose often 46.1 µM), for inactives: top-dose activity change, negative = cytotoxicity, hits mostly inhibitors; shares compounds with Nrf2 inh;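 note: cells exposed to compounds for 18 to 24 hours; % is set by controls: 0 for no effect and ±100 for the full control effect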
# Nrf2 ARE inh = Nrf2 qHTS screen for inhibitors: Nrf2 A549 ARE-Fluc Confirmation Assay for Hit Validation. shares compounds with Nrf2 inh. A549 ARE-firefly luciferase reporter, luminescence. Potency, µM (top dose mostly 46.1 µM), for the others: at the highest dose activity change, negative = inhibition, most hits filed as inhibitors. 1,400 compounds, 74% hits; note: % is set by controls: 0 for no effect and ±100 for the full control effect; nearly all actives have a fitted effect of over 65% in size
# An asterisk follows results filed as active; i = inactive; ? = inconclusive; . = not tested or not shown; [ ] = another dose, or the depositor's remark. Hits are enriched below; roughly 2.9% of the tested compounds scored in any of these assays. Calls come from the whole dose curve; as a rule, active = well fitted curve in the direction sought with a large enough effect; inconclusive = small, poorly fitted or top-dose-only effect, or another doubt; inactive = no such curve, though single readings can be large; an effect the other way counts as inactive or inconclusive. Potency is the fitted concentration of half-maximal effect.
SMILES,A549 tox-1,Nrf2 ARE act,ATXN2 expr inh,S2 tox,Nrf2 inh,FLuc counter 3,A549 tox-2,Nrf2 ARE inh
Cc1ccc(NC(=O)CSc2nnc(N)s2)cc1S(=O)(=O)N1CCCCC1,-9%,0%,6%,?,-22%,.,.,.
Cc1[nH]c(C)c(C(=O)/C=C/c2ccc([N+](=O)[O-])cc2)c1C,-1%,?,.,?,4%,.,.,.
O=C(O)CC/C(=N\Nc1ccc([N+](=O)[O-])cc1S(=O)(=O)N1CCOCC1)c1cccs1,-20%,4%,-6%,i,-22%,.,.,.
CCC(C)NC(=O)Cn1c(=O)n(-c2ccc(OC)c(OC)c2)c(=O)c2ccccc21 (stereo not drawn),-6%,0%,6%,i,1%,.,.,.
CC(C)CC(=O)Nc1cccc(-c2nc3ccccc3[nH]2)c1,-1%,1%,7%,?,5%,.,.,.
CCOC(=O)c1cnc2ccc(OCC)cc2c1NCCc1ccc(OC)c(OC)c1,-17%,-2%,.,.,3.7µM*,-16%,?,13µM*
CCOC(=O)C1CCCN(S(=O)(=O)c2ccc(S(=O)(=O)N3CCCC3)cc2)C1 (stereo not drawn),-15%,-1%,-5%,i,8.2µM*,3%,-3%,?
COc1cc(OC)cc(-c2cc3nc(C)c(CCC(=O)NCc4ccccc4)c(C)n3n2)c1,2%,-2%,8.9µM*,?,7.3µM*,-18%,3%,7.3µM*
CC(=O)c1c(C)n(CC(=O)NCc2ccc3c(c2)OCO3)c2ccccc12,-5%,1%,-3%,i,5.8µM*,1%,11%,?
Cc1ncc(CO)c2c1Oc1nc(-c3ccccc3)nc(SCC(=O)Nc3cccc(O)c3)c1C2,?,0%,.,?,1.8µM*,-2%,-14%,5.8µM*
COC(=O)c1sc(N2C(=O)c3oc4ccccc4c(=O)c3C2c2cccc(O)c2)nc1C (stereo not drawn),-2%,0%,2%,i,-3%,.,.,.
COc1cc(OC)cc(-c2cc3nc(C)c(CCC(=O)Nc4ccc(C(C)=O)cc4)c(C)n3n2)c1,-10%,-3%,.,.,4.1µM*,-12%,-5%,18µM*
Cc1sc(NC(=O)CN(Cc2ccc(F)cc2)C(=O)C(C)(C)C)c(C(N)=O)c1C,-2%,0%,-19%,?,-15%,.,.,.
Cc1ccccc1Nc1nc(NCc2ccco2)c2ccccc2n1,-8%,6%,?,?,-24%,.,.,.
C[C@H]1CN([C@@H](C)CO)C(=O)CCCn2nncc2CO[C@H]1CN(C)C(=O)Cc1ccccc1,.,-1%,-2%,i,.,.,.,.
Cc1cc2c(=Cc3ccc(N(C)C)cc3)c3ccccc3n2[n+]1C,16µM*,-1%,10µM*,?,2.6µM*,-22%,?,6.5µM*
O=C(CC1C(=O)OCCN1Cc1ccccc1)Nc1cccc(C(F)(F)F)c1 (stereo not drawn),-1%,8%,-16%,i,-21%,.,.,.
CO[C@H]1/C=C/O[C@@]2(C)Oc3c(C)c(O)c4c(O)c(c(C=NN5CCN(C)CC5)c(O)c4c3C2=O)NC(=O)/C(C)=C\C=C\[C@H](C)[C@H](O)[C@@H](C)[C@@H](O)[C@@H](C)[C@H](OC(C)=O)[C@@H]1C,?,0%,7%,i,4.1µM*,-10%,?,4.6µM*
CC(C)c1ccc(-c2nnn(CCC(=O)O)n2)cc1,-2%,-1%,0.56µM*,i,0.33µM*,11µM*,-3%,0.82µM*
Cc1c(NC(=O)COc2ccc3ccc(=O)oc3c2)c(=O)n(-c2ccccc2)n1C,2%,0%,4%,i,-3%,.,.,.
Cc1ccc(Nc2nc(NCc3ccccc3)nc3ccsc23)c(C)c1,.,-2%,?,?,.,.,.,.
COc1ccc2c(c1)c1ccc3c(c1n2C)C(=O)C=CC3=O,-21%,12%,.,i,-6%,.,.,.
Cc1ccc(CNc2c(C)c(C)nc3nncn23)cc1,-7%,4%,-22%,i,3.7µM*,-1%,1%,4.1µM*
Cc1ccccc1Cn1nc(C)c(NC(=O)c2cc(-c3ccco3)on2)c1C,12%,-1%,.,i,18%,.,.,.
Cc1ccc2c(CNCCc3ccc(Cl)cc3)c(C(=O)O)n(Cc3ccc(F)cc3)c2c1,?,4%,9%,?,-23%,.,.,.
SMILES,A549 tox-1,Nrf2 ARE act,ATXN2 expr inh,S2 tox,Nrf2 inh,FLuc counter 3,A549 tox-2,Nrf2 ARE inh
CCCCN(CC)S(=O)(=O)c1ccc(C(=O)Nc2nnc(-c3cccs3)o2)cc1,-18%,0%,?,?,2.3µM*,3%,?,7.3µM*
Cn1nc(C(C)(C)C)cc1C(=O)NCc1ccc2c(c1)OCO2,-18%,-1%,?,i,1.8µM*,4%,-16%,3.7µM*
Cc1cc[n+](C(C)C(=O)c2ccc(-c3ccccc3)cc2)cc1 (stereo not drawn),-24%,5%,?,i,8.2µM*,3%,-16%,9.2µM*
COc1ccc(CNC(=O)Cc2nn(C)c(=O)c3ccccc23)cc1,-20%,4%,-8%,i,5.8µM*,-14%,0%,4.6µM*
Cc1cc(C)c(S(=O)(=O)c2ccc(F)cc2)c(C)c1,.,2%,.,i,.,.,.,.
COc1cc(OC)c2ccc(=O)oc2c1C(CC(=O)N1CCCCC1)c1ccc2c(c1)OCO2 (stereo not drawn),-16%,.,.,.,14%,.,.,.
CC(=O)Nc1ccc(Nc2ccc3c4c(cc(=O)n3C)-c3ccccc3C(=O)c24)cc1,-15%,4%,4%,i,?,.,.,.
Cc1ccc(S(=O)(=O)c2cccc(S(=O)(=O)N3CCCC3)c2)cc1S(=O)(=O)N1CCCC1,-26%,0%,-17%,i,8.2µM*,0%,-11%,21µM*
COc1ccc(Nc2cc(C)c3cc(NC(=O)Cc4c(F)cccc4Cl)ccc3n2)cc1,-18%,4%,-22%,.,-15%,.,.,.
CCOC(=O)C1CCCN(C(=O)c2cc3c(Cl)nc4ccccc4c3s2)C1 (stereo not drawn),0%,-3%,14µM*,?,5.8µM*,-1%,0%,8.2µM*
CCN(CC)S(=O)(=O)c1ccc2oc(SCC3CN=C(c4ccc(OC)cc4)S3)nc2c1 (stereo not drawn),-27%,0%,-31%,i,6.5µM*,-26%,-12%,?
CC(C)(C)OC(=O)N1CCC(c2c(C(=O)NCc3cccs3)cnn2-c2cccc(F)c2)CC1,-4%,-1%,.,.,-24%,.,.,.
